# Measured values: the supplement of paper PMC3334620
# Over roughly 33,000 sequences, “E-score (-0.5 to 0.5)” has its median near -0.0014; the highest 2% begin near 0.25. Only a selection was taken, and the highest values are over-represented in it overall.
# Biological target: T1, Cad1 (UniProt P24813)
# T1 sequence: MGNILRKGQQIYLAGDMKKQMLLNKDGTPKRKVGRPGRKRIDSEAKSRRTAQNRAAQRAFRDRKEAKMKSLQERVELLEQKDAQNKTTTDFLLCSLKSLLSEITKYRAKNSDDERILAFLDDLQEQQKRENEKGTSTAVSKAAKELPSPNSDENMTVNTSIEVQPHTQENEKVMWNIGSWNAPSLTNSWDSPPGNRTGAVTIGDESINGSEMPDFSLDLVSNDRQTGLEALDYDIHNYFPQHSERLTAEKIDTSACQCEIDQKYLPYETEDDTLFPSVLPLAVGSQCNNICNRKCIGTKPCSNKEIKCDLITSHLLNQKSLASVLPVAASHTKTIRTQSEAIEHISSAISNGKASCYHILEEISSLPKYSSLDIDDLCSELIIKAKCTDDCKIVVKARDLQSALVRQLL
# Test: PBM E-score (8-mer binding enrichment) (E-score (-0.5 to 0.5)); higher = stronger / more preferred TF binding
# Conditions: protein concentration: 100 nM; construct: GST-full length
# Procedure: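 Universal 'all 10-mer' protein binding microarrays (Agilent AMADID 015681) probed with GST-tagged S. cerevisiae TFs (full-length or DBD) made by in vitro transcription/translation (PURExpress), about 100-200 nM. Bound TF was detected with fluorescent anti-GST. Each ungapped 8-mer (which stands for itself and its reverse complement) is scored by the PBM enrichment score (E-score), a modified Wilcoxon-Mann-Whitney statistic from -0.5 to +0.5, computed with the Universal PBM Analysis Suite. Scale: above 0.35 generally sequence-specific binding.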
row,Sequence,PBM E-score
1,ATGTTAAC,0.0833
2,AATTGTAC,0.252
3,GATTCCTA,0.0143
4,TACGCTGA,0.275
5,AAGGCTGA,-0.00348
6,CATGCGCA,0.116
7,AATATTTA,0.213
8,GCGGAGAC,0.267
9,TAGCGCCA,0.0297
10,TGTTGCAA,0.228
11,CCTCCATA,-0.254
12,GCTATTAC,0.098
13,CATATTAA,0.272
14,AATCAGCC,0.0909
15,GCTCAGAC,-0.0381
16,CGCGAAAA,0.246
17,TCGGGGAA,0.0236
18,CCGGTTAG,0.0658
19,GCGGGCCC,-0.157
20,ACAACCAC,0.056
21,AATAACGC,-0.0922
22,GATATATA,0.333

row,Sequence,PBM E-score
1,GATAGTGA,0.157
2,CCGCGCGC,0.144
3,CATCGCTC,-0.187
4,CAACCGTG,0.00095
5,ATTTTATA,0.221
6,GGGCCTTA,-0.0621
7,TATAAATA,0.25
8,AGTTGGAT,-0.0953
9,AGCCGGCG,0.0742
10,AACACGTG,0.217
11,CATGCGCG,0.202
12,ATTTAATA,0.316
13,CGAGACCA,-0.0428
14,CATTAGTC,0.217
15,CGTAACAA,0.0611
16,GTTAATTA,0.23
17,AGCGGGCC,-0.0503
18,AGGATCCC,-0.144
19,GTTTATTA,0.293
20,CGTATGGC,0.14
21,AGGCATTA,-0.16
22,AAATCGTC,0.0296

row,Sequence,PBM E-score
1,AACCCTCG,-0.0276
2,CTCAGCAA,0.106
3,AACGTAAT,0.261
4,CGCGATTA,0.187
5,CTACTACA,0.196
6,CGCATATC,0.318
7,CTTTAGTA,0.174
8,GTTATAAA,0.184
9,ATATATCA,0.134
10,AAATTAAA,0.257
11,GACTGCGC,-0.0924
12,CTATTACC,-0.0596
13,TAAGCACA,0.295
14,GCGGGTCC,-0.207
15,ACAATTAA,0.148
16,ATCGATGG,0.0786
17,TGACATAA,0.266
18,AATTAAGA,0.104
19,CAATTATG,0.105
20,AATATTCT,0.126
21,TATATTAA,0.326
22,AAATACCC,0.136

row,Sequence,PBM E-score
1,AGCGCTGG,0.191
2,AAAAAATT,0.12
3,GAACACTA,0.0513
4,TAATATGA,0.133
5,GATACTGA,0.14
6,AGTCGACG,0.296
7,GTTGGAGA,-0.0985
8,GTTATTCA,0.251
9,AGAGAGAA,-0.0532
10,GTCCGGAC,0.319
11,CACACTCA,0.194
12,AACCGGTA,-0.0764
13,ATCCCTTG,-0.131
14,CTAAAATA,0.0866
15,ACAAACAA,0.176
16,ACGAAAGT,0.0253
17,ACAGCCAA,0.0312
18,ATGATTAA,0.32
19,ACGATTAA,0.0443
20,GCAACAGC,-0.076
21,CAAAAGAC,-0.00184
22,CCAATTGC,-0.114

row,Sequence,PBM E-score
1,ATACTTGC,0.0566
2,GCTATCGA,-0.0158
3,ACCTCTTA,0.153
4,CATATAAA,0.0106
5,TAGTAAGA,0.265
6,CCTTATTA,0.211
7,TTGGCAAA,0.121
8,ATGAACGG,-0.0252
9,AATACTAA,0.253
10,CTATAATA,-0.101
11,CGCGTTCC,0.132
12,GGTTTCAC,0.00803
13,AGTACGCC,-0.293
14,CAAGCTTA,0.159
15,TGTGTTAA,0.19
16,ACAAATAC,0.271
17,AGCGTAAA,0.0495
18,GGCTAGCA,-0.135
19,AGCCTACC,-0.282
20,CTTTATTA,0.18
21,GCAAATCA,0.101
22,GCGAGTTA,0.0928
